Common to all, as to test: DAPPL (digital affinity profiling via proximity ligation, sequencing); 10 mM Tris-HCl pH 7.5, 50 mM NaCl, 1 mM DTT, 4% glycerol, room temperature, 30 min; GST-TFs on glutathione beads, 16-mer random dsDNA library, 0.1% formaldehyde crosslink after washing; high values mean tight binding
Details in all cases: protein: recombinant; tags: N-terminal GST; dsDNA, one strand shown

For one experiment, the target named is T1, FLI1 (Homo sapiens, UniProt Q01543 1-452).
T1 sequence: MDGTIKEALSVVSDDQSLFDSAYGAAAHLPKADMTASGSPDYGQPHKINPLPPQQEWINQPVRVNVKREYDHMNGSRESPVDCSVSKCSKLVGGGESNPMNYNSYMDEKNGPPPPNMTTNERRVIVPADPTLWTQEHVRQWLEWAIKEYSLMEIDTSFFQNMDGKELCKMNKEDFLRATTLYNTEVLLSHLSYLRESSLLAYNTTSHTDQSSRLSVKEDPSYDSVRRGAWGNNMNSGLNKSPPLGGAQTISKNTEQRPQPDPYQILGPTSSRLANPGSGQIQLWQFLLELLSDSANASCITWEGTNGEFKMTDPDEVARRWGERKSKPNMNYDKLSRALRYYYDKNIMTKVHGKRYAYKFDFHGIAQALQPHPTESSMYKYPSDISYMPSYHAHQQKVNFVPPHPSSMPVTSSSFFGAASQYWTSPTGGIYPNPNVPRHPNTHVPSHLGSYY
In short, it runs like this:
(§1)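 Pools of DNA-barcoded human transcription factors, expressed in yeast as GST fusions on glutathione beads and combined with a tag-only sample, were incubated with 200 nmole of a 16-mer random double-stranded DNA library. Incubation took 30 min at room temperature in Tris/NaCl/DTT/glycerol buffer and was followed by washing, 0.1% formaldehyde crosslinking, proximity ligation (BsaI/T4 ligase, 1 h, 37 °C), PCR amplification and sequencing on an Illumina NextSeq500. Binding signal is the ratio of a hexamer's read frequency for a factor to its frequency for the tag-only sample.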

Another experiment concerns the target T2, ELK1 (Homo sapiens, UniProt P19419 1-428).
T2 sequence: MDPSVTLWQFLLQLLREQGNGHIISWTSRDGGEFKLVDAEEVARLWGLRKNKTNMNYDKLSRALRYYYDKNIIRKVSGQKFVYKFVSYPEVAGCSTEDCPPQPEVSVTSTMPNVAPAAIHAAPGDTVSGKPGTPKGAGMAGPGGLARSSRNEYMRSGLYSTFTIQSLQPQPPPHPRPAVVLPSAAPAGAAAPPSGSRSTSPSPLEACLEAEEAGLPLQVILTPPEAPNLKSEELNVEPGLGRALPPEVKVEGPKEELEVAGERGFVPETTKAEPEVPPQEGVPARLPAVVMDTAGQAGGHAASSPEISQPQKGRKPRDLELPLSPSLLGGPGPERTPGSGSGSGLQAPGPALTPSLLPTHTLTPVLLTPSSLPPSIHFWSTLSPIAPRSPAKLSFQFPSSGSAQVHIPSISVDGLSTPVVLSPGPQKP
In short, it runs like this: as §1

Another experiment concerns the target T3, GABPA (Homo sapiens, UniProt Q06546 1-454).
T3 sequence: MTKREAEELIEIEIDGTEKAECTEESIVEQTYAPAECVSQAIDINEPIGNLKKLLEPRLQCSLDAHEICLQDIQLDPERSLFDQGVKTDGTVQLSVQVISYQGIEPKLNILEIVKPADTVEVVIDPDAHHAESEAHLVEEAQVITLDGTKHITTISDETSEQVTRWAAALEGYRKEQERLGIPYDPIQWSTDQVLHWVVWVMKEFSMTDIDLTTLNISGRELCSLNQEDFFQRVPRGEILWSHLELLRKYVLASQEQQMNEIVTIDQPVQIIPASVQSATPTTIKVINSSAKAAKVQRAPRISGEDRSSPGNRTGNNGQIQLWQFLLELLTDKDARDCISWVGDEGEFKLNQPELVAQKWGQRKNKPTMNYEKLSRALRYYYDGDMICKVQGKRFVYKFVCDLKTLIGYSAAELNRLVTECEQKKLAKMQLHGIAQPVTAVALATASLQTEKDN
An outline of the steps: as §1

The next experiment deals with T4, ERG (Homo sapiens, UniProt P11308 1-479).
T4 sequence: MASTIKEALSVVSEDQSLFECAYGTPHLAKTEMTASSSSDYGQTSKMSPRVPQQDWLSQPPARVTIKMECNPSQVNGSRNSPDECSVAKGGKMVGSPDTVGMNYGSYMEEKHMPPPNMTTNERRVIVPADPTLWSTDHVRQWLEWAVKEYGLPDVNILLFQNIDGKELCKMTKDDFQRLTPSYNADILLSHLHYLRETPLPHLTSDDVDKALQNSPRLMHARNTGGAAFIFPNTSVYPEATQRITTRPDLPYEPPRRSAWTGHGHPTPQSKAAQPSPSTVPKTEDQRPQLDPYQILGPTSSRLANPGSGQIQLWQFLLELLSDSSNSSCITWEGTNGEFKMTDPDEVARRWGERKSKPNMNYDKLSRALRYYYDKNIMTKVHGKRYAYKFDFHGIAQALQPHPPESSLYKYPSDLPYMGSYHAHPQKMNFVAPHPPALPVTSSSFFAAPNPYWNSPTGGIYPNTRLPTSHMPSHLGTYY
In short, it runs like this: as §1

The target of another experiment is ELF1 (Homo sapiens, UniProt P32519 1-619). In short, it runs like this: as §1
A further experiment has as its target T5, EHF (Homo sapiens, UniProt Q9NZC4 1-300).
T5 sequence: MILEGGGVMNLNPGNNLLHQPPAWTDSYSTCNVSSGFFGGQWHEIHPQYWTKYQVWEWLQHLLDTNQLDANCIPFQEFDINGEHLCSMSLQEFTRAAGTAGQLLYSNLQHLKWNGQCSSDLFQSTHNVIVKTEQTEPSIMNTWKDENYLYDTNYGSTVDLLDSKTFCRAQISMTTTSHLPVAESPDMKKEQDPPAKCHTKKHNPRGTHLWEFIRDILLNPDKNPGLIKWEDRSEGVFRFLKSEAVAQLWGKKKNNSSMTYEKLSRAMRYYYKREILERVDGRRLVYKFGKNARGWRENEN
In short, it runs like this:
as §1

The target in another experiment is SPI1 (Homo sapiens, UniProt P17947 1-270). In short, it runs like this: as §1
The next experiment concerns the target SPIB (Homo sapiens, UniProt Q01892 1-262). An outline of the steps: as §1
The target in the next experiment is T6, FEV (Homo sapiens, UniProt Q99581 1-238).
T6 sequence: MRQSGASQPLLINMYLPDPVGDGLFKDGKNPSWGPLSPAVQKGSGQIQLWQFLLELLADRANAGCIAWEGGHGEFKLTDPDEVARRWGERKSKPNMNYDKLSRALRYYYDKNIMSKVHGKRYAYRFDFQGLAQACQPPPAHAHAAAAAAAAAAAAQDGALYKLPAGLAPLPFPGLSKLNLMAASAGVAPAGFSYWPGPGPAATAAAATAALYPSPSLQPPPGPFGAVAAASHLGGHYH
In short, it runs like this: as §1

In the next experiment the target is ETV5 (Homo sapiens, UniProt P41161 1-510). An outline of the steps: as §1
The target in another experiment is T7, SPIC (Homo sapiens, UniProt Q8N5J4 1-248).
T7 sequence: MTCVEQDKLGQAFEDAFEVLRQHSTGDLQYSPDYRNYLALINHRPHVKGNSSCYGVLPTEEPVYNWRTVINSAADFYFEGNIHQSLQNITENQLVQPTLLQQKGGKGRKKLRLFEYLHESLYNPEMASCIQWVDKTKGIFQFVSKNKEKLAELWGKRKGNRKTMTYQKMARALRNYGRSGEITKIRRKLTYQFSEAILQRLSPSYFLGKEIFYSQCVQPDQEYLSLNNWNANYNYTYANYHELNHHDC
In short, it runs like this: as §1

The next experiment has as its target ELF4 (Homo sapiens, UniProt Q99607 1-663). An outline of the steps:
as §1

In a further experiment the target is ETV1 (Homo sapiens, UniProt P50549 1-477). In short, it runs like this:
as §1

Another experiment concerns the target T8, ERF (Homo sapiens, UniProt P50548 1-548).
T8 sequence: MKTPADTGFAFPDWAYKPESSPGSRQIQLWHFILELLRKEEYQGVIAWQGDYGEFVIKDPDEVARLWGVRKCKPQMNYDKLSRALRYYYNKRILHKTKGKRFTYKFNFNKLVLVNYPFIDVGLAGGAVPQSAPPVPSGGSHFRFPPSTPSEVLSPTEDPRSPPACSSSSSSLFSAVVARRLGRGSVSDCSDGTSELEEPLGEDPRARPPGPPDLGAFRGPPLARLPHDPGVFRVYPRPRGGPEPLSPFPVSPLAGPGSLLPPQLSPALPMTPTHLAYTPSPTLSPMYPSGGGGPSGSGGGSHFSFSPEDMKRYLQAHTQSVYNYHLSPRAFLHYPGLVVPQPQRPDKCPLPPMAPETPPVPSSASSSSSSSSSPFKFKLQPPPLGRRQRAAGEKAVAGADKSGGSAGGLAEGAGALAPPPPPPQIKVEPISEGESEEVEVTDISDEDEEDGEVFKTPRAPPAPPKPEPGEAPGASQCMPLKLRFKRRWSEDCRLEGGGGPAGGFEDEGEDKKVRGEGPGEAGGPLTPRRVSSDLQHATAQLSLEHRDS
An outline of the steps: as §1

A further experiment concerns the target T9, ETV3L (Homo sapiens, UniProt Q6ZN32 1-361).
T9 sequence: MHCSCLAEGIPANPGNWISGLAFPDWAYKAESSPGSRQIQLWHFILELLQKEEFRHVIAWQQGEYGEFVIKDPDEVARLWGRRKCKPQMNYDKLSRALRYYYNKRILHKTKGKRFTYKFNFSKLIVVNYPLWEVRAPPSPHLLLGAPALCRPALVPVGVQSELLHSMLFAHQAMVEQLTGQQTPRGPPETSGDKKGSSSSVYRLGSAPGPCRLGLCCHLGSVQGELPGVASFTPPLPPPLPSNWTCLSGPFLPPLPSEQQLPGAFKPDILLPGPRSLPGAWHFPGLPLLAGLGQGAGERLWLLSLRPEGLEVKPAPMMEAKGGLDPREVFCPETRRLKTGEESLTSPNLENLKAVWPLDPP
In short, it runs like this:
as §1

The next experiment concerns the target T10, ETS2 (Homo sapiens, UniProt P15036 1-469).
T10 sequence: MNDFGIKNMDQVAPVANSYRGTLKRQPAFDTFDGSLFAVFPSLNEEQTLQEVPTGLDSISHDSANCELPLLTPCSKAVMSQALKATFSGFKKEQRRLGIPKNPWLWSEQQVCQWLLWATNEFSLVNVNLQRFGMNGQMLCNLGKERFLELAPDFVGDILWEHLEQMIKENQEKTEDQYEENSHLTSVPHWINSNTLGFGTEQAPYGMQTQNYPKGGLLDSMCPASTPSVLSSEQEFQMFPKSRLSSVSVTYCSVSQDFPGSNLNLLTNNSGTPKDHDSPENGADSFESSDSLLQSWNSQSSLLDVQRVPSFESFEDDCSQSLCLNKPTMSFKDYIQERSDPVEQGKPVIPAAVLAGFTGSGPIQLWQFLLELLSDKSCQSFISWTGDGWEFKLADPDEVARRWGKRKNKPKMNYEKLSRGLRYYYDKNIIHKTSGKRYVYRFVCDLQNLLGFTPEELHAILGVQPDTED
In short, it runs like this: as §1

Another experiment deals with T11, SPDEF (Homo sapiens, UniProt O95238 1-335).
T11 sequence: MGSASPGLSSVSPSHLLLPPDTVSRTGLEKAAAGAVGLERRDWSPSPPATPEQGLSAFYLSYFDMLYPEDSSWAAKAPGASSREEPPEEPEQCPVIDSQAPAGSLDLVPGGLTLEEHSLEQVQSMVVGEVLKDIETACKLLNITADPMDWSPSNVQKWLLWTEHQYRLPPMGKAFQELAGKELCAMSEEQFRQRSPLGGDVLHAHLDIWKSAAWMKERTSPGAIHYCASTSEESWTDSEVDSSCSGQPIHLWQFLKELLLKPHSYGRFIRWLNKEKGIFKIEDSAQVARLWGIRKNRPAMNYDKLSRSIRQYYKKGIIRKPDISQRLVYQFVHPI
In short, it runs like this:
as §1

The next experiment has as its target T12, ETV3 (Homo sapiens, UniProt P41162-2 1-143).
T12 sequence: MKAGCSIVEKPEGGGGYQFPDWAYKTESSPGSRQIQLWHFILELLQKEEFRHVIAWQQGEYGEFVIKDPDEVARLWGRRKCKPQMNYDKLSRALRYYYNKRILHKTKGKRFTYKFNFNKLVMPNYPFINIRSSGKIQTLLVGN
In short, it runs like this:
as §1

A further experiment has as its target ETV6 (Homo sapiens, UniProt P41212 1-452). In short, it runs like this:
as §1

SPIB, sequence (Q01892 whole entry): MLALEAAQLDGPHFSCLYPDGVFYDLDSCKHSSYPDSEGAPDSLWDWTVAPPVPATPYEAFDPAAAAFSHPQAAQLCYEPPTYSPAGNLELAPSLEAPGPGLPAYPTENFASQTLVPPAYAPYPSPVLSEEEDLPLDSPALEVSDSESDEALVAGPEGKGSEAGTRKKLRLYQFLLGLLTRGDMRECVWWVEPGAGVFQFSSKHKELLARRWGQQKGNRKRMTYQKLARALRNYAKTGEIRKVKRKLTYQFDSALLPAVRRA
ETV5, sequence (P41161 whole entry): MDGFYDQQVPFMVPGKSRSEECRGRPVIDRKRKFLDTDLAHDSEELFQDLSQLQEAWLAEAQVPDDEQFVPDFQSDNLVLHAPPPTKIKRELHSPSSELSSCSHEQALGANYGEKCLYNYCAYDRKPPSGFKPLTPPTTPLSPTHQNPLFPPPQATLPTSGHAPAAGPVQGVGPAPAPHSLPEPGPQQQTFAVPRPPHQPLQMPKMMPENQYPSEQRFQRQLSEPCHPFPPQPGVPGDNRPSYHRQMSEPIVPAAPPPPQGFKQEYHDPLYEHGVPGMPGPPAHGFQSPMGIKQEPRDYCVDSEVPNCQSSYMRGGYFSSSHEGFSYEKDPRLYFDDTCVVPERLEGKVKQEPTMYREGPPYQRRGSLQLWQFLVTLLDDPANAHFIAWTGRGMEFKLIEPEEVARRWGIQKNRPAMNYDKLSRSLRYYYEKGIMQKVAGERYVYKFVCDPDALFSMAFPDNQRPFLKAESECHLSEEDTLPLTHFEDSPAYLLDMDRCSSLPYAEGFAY
ETV1, sequence (P50549 whole entry): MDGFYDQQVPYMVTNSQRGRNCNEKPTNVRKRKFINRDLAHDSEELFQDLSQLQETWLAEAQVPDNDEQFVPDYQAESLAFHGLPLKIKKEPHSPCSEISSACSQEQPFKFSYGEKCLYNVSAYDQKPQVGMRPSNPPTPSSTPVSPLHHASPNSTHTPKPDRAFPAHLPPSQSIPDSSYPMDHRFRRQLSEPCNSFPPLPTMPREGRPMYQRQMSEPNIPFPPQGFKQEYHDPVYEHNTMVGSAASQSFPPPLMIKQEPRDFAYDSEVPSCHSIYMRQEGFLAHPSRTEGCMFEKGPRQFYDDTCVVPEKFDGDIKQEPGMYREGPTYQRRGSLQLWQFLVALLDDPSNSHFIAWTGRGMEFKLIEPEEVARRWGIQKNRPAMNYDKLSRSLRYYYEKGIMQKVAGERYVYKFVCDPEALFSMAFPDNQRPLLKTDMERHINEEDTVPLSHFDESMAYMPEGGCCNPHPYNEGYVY
ELF1, sequence (P32519 whole entry): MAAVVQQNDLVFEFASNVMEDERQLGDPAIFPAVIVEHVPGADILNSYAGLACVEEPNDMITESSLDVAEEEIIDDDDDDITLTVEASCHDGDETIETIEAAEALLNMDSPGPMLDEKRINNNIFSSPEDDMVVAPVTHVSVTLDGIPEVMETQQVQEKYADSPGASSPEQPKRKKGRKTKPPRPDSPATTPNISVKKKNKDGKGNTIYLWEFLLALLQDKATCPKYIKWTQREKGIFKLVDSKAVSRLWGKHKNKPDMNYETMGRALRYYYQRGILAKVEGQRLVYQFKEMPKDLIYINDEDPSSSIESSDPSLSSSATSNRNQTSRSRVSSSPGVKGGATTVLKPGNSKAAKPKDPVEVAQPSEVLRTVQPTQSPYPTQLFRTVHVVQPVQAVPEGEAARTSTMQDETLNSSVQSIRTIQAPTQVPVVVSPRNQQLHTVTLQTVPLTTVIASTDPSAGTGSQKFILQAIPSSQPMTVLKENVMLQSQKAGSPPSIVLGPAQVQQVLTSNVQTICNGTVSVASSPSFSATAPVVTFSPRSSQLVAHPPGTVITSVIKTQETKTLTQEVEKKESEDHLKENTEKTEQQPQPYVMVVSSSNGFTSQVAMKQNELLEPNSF
ELF4, sequence (Q99607 whole entry): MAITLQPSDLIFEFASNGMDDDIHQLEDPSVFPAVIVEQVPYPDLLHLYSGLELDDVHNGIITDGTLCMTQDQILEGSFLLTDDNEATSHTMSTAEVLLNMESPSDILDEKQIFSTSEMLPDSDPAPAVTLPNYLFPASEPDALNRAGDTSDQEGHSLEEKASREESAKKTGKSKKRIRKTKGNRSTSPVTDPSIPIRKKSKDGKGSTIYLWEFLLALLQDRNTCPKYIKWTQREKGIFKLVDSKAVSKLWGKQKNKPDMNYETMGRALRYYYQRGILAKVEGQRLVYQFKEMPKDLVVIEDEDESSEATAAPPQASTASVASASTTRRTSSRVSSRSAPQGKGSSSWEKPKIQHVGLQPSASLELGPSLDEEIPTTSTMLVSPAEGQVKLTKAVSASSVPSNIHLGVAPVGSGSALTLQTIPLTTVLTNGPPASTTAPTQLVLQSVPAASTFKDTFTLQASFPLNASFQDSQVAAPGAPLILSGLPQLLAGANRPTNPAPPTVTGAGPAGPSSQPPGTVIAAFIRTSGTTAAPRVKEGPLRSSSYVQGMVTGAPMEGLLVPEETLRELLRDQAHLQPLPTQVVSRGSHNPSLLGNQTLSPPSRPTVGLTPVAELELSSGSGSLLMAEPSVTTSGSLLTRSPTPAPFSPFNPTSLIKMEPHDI
ETV6, sequence (P41212 whole entry): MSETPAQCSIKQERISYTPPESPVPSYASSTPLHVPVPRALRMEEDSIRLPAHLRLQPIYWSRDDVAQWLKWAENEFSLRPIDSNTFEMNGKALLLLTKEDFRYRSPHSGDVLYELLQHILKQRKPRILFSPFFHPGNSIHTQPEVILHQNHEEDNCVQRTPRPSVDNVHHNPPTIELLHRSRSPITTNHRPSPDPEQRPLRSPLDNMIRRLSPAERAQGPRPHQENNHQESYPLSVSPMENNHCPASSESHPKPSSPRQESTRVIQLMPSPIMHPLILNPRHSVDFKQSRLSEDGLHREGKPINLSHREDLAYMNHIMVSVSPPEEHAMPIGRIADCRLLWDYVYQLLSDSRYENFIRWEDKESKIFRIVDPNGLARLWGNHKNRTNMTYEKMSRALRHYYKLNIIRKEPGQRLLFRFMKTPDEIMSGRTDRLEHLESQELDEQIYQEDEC

As for CGATGT, the binding signal is 1.1 fold enrichment (6-mer frequency, TF over GST control) with FLI1; 1.07 fold enrichment (6-mer frequency, TF over GST control) with ELK1; 1.08 fold enrichment (6-mer frequency, TF over GST control) with GABPA; 1.08 fold enrichment (6-mer frequency, TF over GST control) in the experiment with ERG; 1.03 fold enrichment (6-mer frequency, TF over GST control) with ELF1; 1.11 fold enrichment (6-mer frequency, TF over GST control) with EHF. Moreover, the binding signal with SPI1 is 1.15 fold enrichment (6-mer frequency, TF over GST control); with SPIB, 1.08 fold enrichment (6-mer frequency, TF over GST control); with FEV it was 1.06 fold enrichment (6-mer frequency, TF over GST control); with ETV5 it was 1.1 fold enrichment (6-mer frequency, TF over GST control); with SPIC, 1.07 fold enrichment (6-mer frequency, TF over GST control); with ELF4, 1.04 fold enrichment (6-mer frequency, TF over GST control). The binding signal with ETV1 is 1.1 fold enrichment (6-mer frequency, TF over GST control); with ERF it was 1.16 fold enrichment (6-mer frequency, TF over GST control); with ETV3L, 1.09 fold enrichment (6-mer frequency, TF over GST control); with ETS2, 1.12 fold enrichment (6-mer frequency, TF over GST control); in the experiment with SPDEF it was 1.12 fold enrichment (6-mer frequency, TF over GST control); with ETV3, 1.19 fold enrichment (6-mer frequency, TF over GST control). Moreover, the binding signal with ETV6 was 1.03 fold enrichment (6-mer frequency, TF over GST control).

The values above are taken from paper PMC7862700, “An all-to-all approach to the identification of sequence-specific readers for epigenetic DNA modifications on cytosine”.
